Assay results from PubChem BioAssay (NCATS).
Results filed as inconclusive are left out. The source made the active and inactive calls. Unless noted, calls follow the shape of the dose curve; as a rule, active = well fitted inhibition curve with a large enough effect; inconclusive = small, poorly fitted or top-dose-only effect; inactive = flat fitted curve, though single readings scatter.

How the values were obtained:
[1] = qHTS drug screen for cell cycle checkpoint inhibitors in PARPi-resistant BRCA-mutant ovarian cancer cell lines. (AID 1963452; calls by dose curve); conditions: PEO1/OlaR viability, CellTiter-Glo luminescence, 96 h, stronger effect = lower value
Outline: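 PEO1, PEO4 and PEO1/OlaR ovarian cancer cells, 600 per well, exposed 96 h at 37C to a dilution series. Viability read by CellTiter-Glo luminescence, normalized to DMSO and empty wells; activity summarized as Z-AUC.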

[2] = qHTS profiling for inhibitors of Plasmodium falciparum proliferation (AID 504749);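 also: 0% = DMSO vehicle and full inhibition = artemisinin control; nearly all actives have a fitted effect of over 60% in size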; conditions: P. falciparum in erythrocytes, SYBR Green DNA, 72 h, at 28.7 µM (top of the series)
Outline: (§1)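 Each compound contacts P. falciparum-infected red blood cells for 72 h at 37 C; lysis buffer (Tris, EDTA, saponin, Triton X, SYBR Green I) is added and fluorescence measured next morning; values normalized to controls.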

[3] = tested on: 3D7; assay: as above; conditions: P. falciparum in erythrocytes, SYBR Green DNA, 72 h; series mostly up to 28.7 µM
Outline: as §1

[4] = tested on: 7G8; assay: as above; conditions: P. falciparum in erythrocytes, SYBR Green DNA, 72 h; series mostly up to 28.7 µM
Outline: as §1

[5] = tested on: AA1029; assay: as above; conditions: P. falciparum in erythrocytes, SYBR Green DNA, 72 h; series mostly up to 28.7 µM
Outline: as §1

[6] = tested on: AS120; assay: as above; conditions: P. falciparum in erythrocytes, SYBR Green DNA, 72 h; series mostly up to 28.7 µM
Outline: as §1

[7] = tested on: ATS189; assay: as above; conditions: P. falciparum in erythrocytes, SYBR Green DNA, 72 h; series mostly up to 28.7 µM
Outline: as §1

[8] = tested on: ATS95; assay: as above; conditions: P. falciparum in erythrocytes, SYBR Green DNA, 72 h; series mostly up to 28.7 µM
Outline: as §1

[9] = tested on: C2A; assay: as above; conditions: P. falciparum in erythrocytes, SYBR Green DNA, 72 h; series mostly up to 28.7 µM
Outline: as §1

[10] = tested on: CP185; assay: as above; conditions: P. falciparum in erythrocytes, SYBR Green DNA, 72 h; series mostly up to 28.7 µM
Outline: as §1

[11] = tested on: CP191; assay: as above; conditions: P. falciparum in erythrocytes, SYBR Green DNA, 72 h; series mostly up to 28.7 µM
Outline: as §1

[12] = tested on: CP192; assay: as above; conditions: P. falciparum in erythrocytes, SYBR Green DNA, 72 h; series mostly up to 28.7 µM
Outline: as §1

[13] = measured here: PEO1 parental Z-AUC

Cc1onc(-c2ccccc2)c1-c1ccc(S(N)(=O)=O)cc1
-0.334: Z-AUC [1, 13]
inactive: Z-AUC [1] -1 | activity, negative = inhibition ([2]; parasite line A) -24.3% | Potency [3] | Potency [4] | Potency [5] | Potency [6] | Potency [7] | Potency [8] | Potency [9] | Potency [10] | outcome [11] | outcome [12]
0.0747: Z-AUC ([1]; measured here: PEO4 Z-AUC)

O=S1(=O)OC(c2ccc(O)cc2)(c2ccc(O)cc2)c2ccccc21
inactive: activity, negative = inhibition ([2]; parasite line A) -0.266% | activity, negative = inhibition ([2]; parasite line B) 7% | Potency [3] | Potency [4] | Potency [5] | Potency [6] | Potency [7] | Potency [8] | Potency [9] | Potency [10] | outcome [11] | outcome [12]

O[C@@H]1CO[C@H]2[C@@H]1OC[C@@H]2O
inactive: activity, negative = inhibition ([2]; parasite line A) 8.49% | activity, negative = inhibition ([2]; parasite line B) 1.12% | Potency [3] | Potency [4] | Potency [5] | Potency [6] | Potency [7] | Potency [8] | Potency [9] | Potency [10] | outcome [11] | outcome [12]

CN(C(=O)c1c(O)c2ccccc2n(C)c1=O)c1ccccc1
0.496: Z-AUC ([1]; measured here: PEO4 Z-AUC)
inactive: Z-AUC [1] 0.957 | activity, negative = inhibition ([2]; parasite line A) 16.3% | activity, negative = inhibition ([2]; parasite line B) 2.94% | Potency [3] | Potency [5] | Potency [6] | Potency [7] | Potency [8] | Potency [9] | Potency [10] | outcome [11] | outcome [12]
0.533: Z-AUC [1, 13]

O=C(OOC(=O)c1ccccc1)c1ccccc1
inactive: activity, negative = inhibition ([2]; parasite line A) -10.4% | activity, negative = inhibition ([2]; parasite line B) 7.71% | Potency [3] | Potency [4] | Potency [5] | Potency [6] | Potency [7] | Potency [8] | Potency [9] | Potency [10] | outcome [11] | outcome [12]

CCCCCOC(=O)Nc1nc(=O)n([C@@H]2O[C@H](C)[C@@H](O)[C@H]2O)cc1F
-0.448: Z-AUC ([1]; measured here: PEO4 Z-AUC)
-0.525: Z-AUC [1, 13]
inactive: Z-AUC [1] -0.294

C/C=C/C(=O)N(CC)c1ccccc1C
0.821: Z-AUC ([1]; measured here: PEO4 Z-AUC)
0.852: Z-AUC [1, 13]
inactive: Z-AUC [1] 0.904

Cc1c(C(=O)NCCO)[n+](=O)c2ccccc2n1[O-]
inactive: activity, negative = inhibition ([2]; parasite line A) 8.49% | activity, negative = inhibition ([2]; parasite line B) -1.36% | Potency [3] | Potency [4] | Potency [5] | Potency [6] | Potency [7] | Potency [8] | Potency [9] | Potency [10] | outcome [11] | outcome [12]

NS(=O)(=O)c1ccc(NC(=O)CCC(=O)O)cc1
inactive: activity, negative = inhibition ([2]; parasite line A) 0.494% | activity, negative = inhibition ([2]; parasite line B) 7.64% | Potency [3] | Potency [4] | Potency [5] | Potency [6] | Potency [7] | Potency [8] | Potency [9] | Potency [10] | outcome [11] | outcome [12]

Cn1c([N+](=O)[O-])cnc1COC(N)=O
inactive: activity, negative = inhibition ([2]; parasite line A) 5.14% | activity, negative = inhibition ([2]; parasite line B) 3.75% | Potency [3] | Potency [4] | Potency [5] | Potency [6] | Potency [7] | Potency [8] | Potency [9] | Potency [10] | outcome [11] | outcome [12]
